Compound activity: PubChem, several laboratories
Ba/F3 V617F tox = lowers viability of Ba/F3 cells expressing EpoR and JAK2V617F; ATP luminescence; inhibition, % at 5.6 µM; hit rate 1.1% among 220,000; AID 1446;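 active means inhibition above the campaign mean plus 3 SD over all tested compounds, cut at about 24% in these data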;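 further: cytokine-independent growth of Ba/F3 cells driven by EpoR plus mutant JAK2; 0% = DMSO-treated cells and 100% = JAK inhibitor I control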
APP transl inh = APP translation inhibition; inhibition, % at 2 µM; hit rate 0.82% among 190,000; SH-SY5Y APP 5'UTR-luciferase reporter, luminescence;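 active means inhibition above a set limit, derived from the sample mean plus 3 SD, cut at about 45% in these data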
aSyn UTR inh = MLPCN primary screen, SNCA 5' untranslated region; alpha-synuclein 5'UTR reporter, inhibitor activity; inhibition, % (tested at 7.5 µM); hit rate 0.82% among 300,000; AID 1813; in the data active means inhibition above about 60%;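 further: H4 neuroglioblastoma cells stably carrying SNCA 5'UTR luciferase fusion; 0% = DMSO wells and 100% = positive control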
IEC-6 cytotox = IEC-6 cytotoxicity, counter-screen for KLF5 inhibitors. luminescence viability. inhibition, % at 5 µM. hit rate 0.78% among 290,000. AID 1825; in the data active means inhibition above about 22%;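 further: 0% = plate median of test compound wells and 100% = cytotoxic reference compound wells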
BaF3 parental = parental Ba/F3 viability inhibition as JAK2V617F counter-screen | CellTiter-Glo ATP luminescence | inhibition, % at 5.6 µM | hit rate 1.1% among 220,000;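 active means inhibition above a per-campaign cutoff, the mean inhibition of all tested compounds plus 3 SD, cut at about 27% in these data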;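 further: 0% = DMSO wells and 100% = JAK Inhibitor I control wells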
KLF5 inhibitor = suppresses KLF5 promoter-driven expression | inhibition, % at 5 µM | hit rate 0.23% among 290,000 | AID 1700 | DLD-1 KLF5 promoter-luciferase reporter, luminescence;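 active means inhibition above a per-plate limit of that plate's mean compound inhibition plus 3 SD, cut at about 60% in these data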;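 further: 0% = DMSO wells and 100% = LY294002 at 200 µM; higher means less KLF5 promoter-driven luciferase light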
Starred values were filed as active, the others as inactive. Compounds with a hit are over-represented: about 2.2% of the library has one in this group of screens.

How did O=C(N/N=C/c1ccccc1Cl)c1n[nH]c2c1CCCC2 do in these assays?
Ba/F3 V617F tox: 1; APP transl inh: -131; aSyn UTR inh: 83*; IEC-6 cytotox: 9; BaF3 parental: 4; KLF5 inhibitor: -79

What do the screens show for `CCOc1ccc(OCc2cccc(C(=O)N3CCCCCC3)c2)cc1`?
Ba/F3 V617F tox: 0; APP transl inh: -113; aSyn UTR inh: 76*; IEC-6 cytotox: 0; BaF3 parental: 11; KLF5 inhibitor: -61

Results for Cc1ccc(N2C(SCC(=O)O)=NC(=Nc3cccc(C)c3)C23CCCC3)cc1 ?
Ba/F3 V617F tox: 3; APP transl inh: -5; aSyn UTR inh: -54; IEC-6 cytotox: -5; BaF3 parental: 3; KLF5 inhibitor: -7

How did CCCC(=O)N/C(N)=N/c1nc(C)c2cc(C)ccc2n1 do in these assays?
Ba/F3 V617F tox: 13; aSyn UTR inh: -31; IEC-6 cytotox: 0; BaF3 parental: 20; KLF5 inhibitor: -7

What do the screens show for `COc1ccc(/C(C)=N/NC(=O)c2cccc(S(=O)(=O)N3CCCC3)c2)c(O)c1`?
aSyn UTR inh: 78*

How did Cc1cc(C)cc(NC(=O)/C=C/c2ccc([N+](=O)[O-])s2)c1 do in these assays?
Ba/F3 V617F tox: 1; APP transl inh: 53*; aSyn UTR inh: -244; IEC-6 cytotox: 4; BaF3 parental: 50*; KLF5 inhibitor: 2

How did CC(=O)Nc1cccc(OCC(=O)NC(C)C(C)C)c1 (stereo unspecified) do in these assays?
Ba/F3 V617F tox: -1; APP transl inh: 69*; aSyn UTR inh: 8; IEC-6 cytotox: 3; BaF3 parental: 1; KLF5 inhibitor: -3

What do the screens show for `Cc1occc1C(=O)N/N=C/c1c(O)ccc2ccccc12`?
aSyn UTR inh: 54; IEC-6 cytotox: 18; KLF5 inhibitor: 57

Results for CC(CCCC(C)(C)O)NC(=O)c1cc(COc2ccc3ncccc3c2)on1 (stereo unspecified) ?
Ba/F3 V617F tox: 8; APP transl inh: -4; aSyn UTR inh: -6; IEC-6 cytotox: 2; BaF3 parental: 44*; KLF5 inhibitor: -18

Results for COc1ccc(/C(C)=N/NC(=O)c2ccc(CSc3nncn3C)cc2)cc1 ?
Ba/F3 V617F tox: -3; APP transl inh: 17; aSyn UTR inh: 5; IEC-6 cytotox: 1; BaF3 parental: 1; KLF5 inhibitor: 4

Results for Cc1nc(C)c(C(=O)NCc2ccc(Cl)cc2)o1 ?
Ba/F3 V617F tox: -2; APP transl inh: -2; aSyn UTR inh: -9; IEC-6 cytotox: -2; BaF3 parental: 5; KLF5 inhibitor: -18

How did Oc1ccc(CN2CCN(Cc3ccccc3)CC2)c2cccnc12 do in these assays?
Ba/F3 V617F tox: -2; APP transl inh: -12; aSyn UTR inh: -10; IEC-6 cytotox: 6; BaF3 parental: 2; KLF5 inhibitor: 12

How did CC(C)Cc1cc(CN2CCC(CO)(Cc3cccc(C(F)(F)F)c3)CC2)[nH]n1 do in these assays?
Ba/F3 V617F tox: -4; APP transl inh: 20; aSyn UTR inh: -1; IEC-6 cytotox: -5; BaF3 parental: 3; KLF5 inhibitor: -28

How did O=[N+]([O-])c1nn(-c2ccccc2)[n+]([O-])c1N1CCN(c2ccccc2F)CC1 do in these assays?
Ba/F3 V617F tox: 1; APP transl inh: -7; aSyn UTR inh: 19; IEC-6 cytotox: 6; BaF3 parental: 3; KLF5 inhibitor: -38

What do the screens show for `Cc1cccc(C)c1NC(=S)N=Nc1c(O)n(C)c2ccc(S(=O)(=O)N3CCOCC3)cc12`?
Ba/F3 V617F tox: -1; APP transl inh: 20; aSyn UTR inh: 71*; IEC-6 cytotox: -10; BaF3 parental: 2; KLF5 inhibitor: -19

Results for CCOC(=O)c1cc(S(=O)(=O)N2CCC(C)CC2)cn1C ?
aSyn UTR inh: -1; IEC-6 cytotox: 1; KLF5 inhibitor: -29

Results for CCC(Sc1nc(N)c(NC(=O)c2ccc(OC)cc2)c(=O)[nH]1)C(=O)O (stereo unspecified) ?
Ba/F3 V617F tox: 1; APP transl inh: 0; aSyn UTR inh: 12; IEC-6 cytotox: -2; BaF3 parental: 2; KLF5 inhibitor: -20

What do the screens show for `Nc1nc2ccccc2n1/N=C/c1ccc([N+](=O)[O-])s1`?
Ba/F3 V617F tox: 2; APP transl inh: 24; aSyn UTR inh: 83*; IEC-6 cytotox: -6; BaF3 parental: 4; KLF5 inhibitor: 5

Results for CCc1ccccc1OCC(=O)Nc1nc(-c2cccnc2)cs1 ?
Ba/F3 V617F tox: 0; APP transl inh: 6; aSyn UTR inh: 70*; IEC-6 cytotox: 6; BaF3 parental: 9; KLF5 inhibitor: 13

Results for O=C(O)C[C@H](O)C[C@H](O)/C=C/c1c(C2CC2)nc2ccccc2c1-c1ccc(F)cc1 ?
aSyn UTR inh: 104*

What do the screens show for `NC1=NC2(CCCCC2)N(c2cccc(Cl)c2)C(N)=N1`?
Ba/F3 V617F tox: 68*; APP transl inh: -14; aSyn UTR inh: 13; IEC-6 cytotox: -2; BaF3 parental: 70*; KLF5 inhibitor: -33

How did COc1ccc(C(=O)Nn2c(SCC(=O)N3CCC(C)CC3)nc3ccccc3c2=O)cc1 do in these assays?
Ba/F3 V617F tox: 17; APP transl inh: -31; aSyn UTR inh: 83*; IEC-6 cytotox: 14; BaF3 parental: 18; KLF5 inhibitor: 14

How did Cc1ccc(/C=C2\SC(=S)N(CCC(=O)N3CCOCC3)C2=O)cc1 do in these assays?
aSyn UTR inh: -64; IEC-6 cytotox: -4; KLF5 inhibitor: -14

How did Cc1ccc(NC(=O)COC(=O)[C@H](C)N2C(=O)C3CC=CCC3C2=O)cc1S(=O)(=O)N(C)C (stereo partly specified) do in these assays?
Ba/F3 V617F tox: 1; APP transl inh: -15; aSyn UTR inh: 12; IEC-6 cytotox: 0; BaF3 parental: 4; KLF5 inhibitor: -6

What do the screens show for `COc1cc(/C=C/c2noc(-c3ccccc3O)n2)cc(OC)c1OC`?
Ba/F3 V617F tox: -2; APP transl inh: -52; aSyn UTR inh: -146; IEC-6 cytotox: -5; BaF3 parental: 5; KLF5 inhibitor: -11

Results for COc1ccc(C(=O)Nc2sc3c(c2C(=O)O)CC(C)(C)OC3)cc1 ?
Ba/F3 V617F tox: -2; APP transl inh: -2; aSyn UTR inh: 63*; IEC-6 cytotox: -7; BaF3 parental: 6; KLF5 inhibitor: 16

What do the screens show for `C/C(Cl)=C\Cn1c(O)c(N=NC(N)=S)c2ccccc21`?
Ba/F3 V617F tox: 5; APP transl inh: 11; aSyn UTR inh: 46; IEC-6 cytotox: -7; BaF3 parental: 6; KLF5 inhibitor: 20

How did O=C(/C=C/c1cccs1)NC(=S)NNC(=O)c1ccccc1O do in these assays?
Ba/F3 V617F tox: 94*; APP transl inh: 18; aSyn UTR inh: 103*; IEC-6 cytotox: -4; BaF3 parental: 54*; KLF5 inhibitor: 2

How did O=C(OCC(F)(F)F)c1cccc(COc2ccc3ccccc3c2)c1 do in these assays?
Ba/F3 V617F tox: 2; APP transl inh: 44; aSyn UTR inh: 107*; IEC-6 cytotox: -1; BaF3 parental: 2; KLF5 inhibitor: -4

How did O=C(Nc1ccccn1)c1ccc(-c2ccccc2)cc1 do in these assays?
aSyn UTR inh: 63*; IEC-6 cytotox: 0; KLF5 inhibitor: 43

What do the screens show for `CCC(C)(C)c1ccc(OCCCC[n+]2cccc(C)c2)c(C(C)(C)CC)c1`?
Ba/F3 V617F tox: 101*; APP transl inh: 3; aSyn UTR inh: 21; IEC-6 cytotox: 16; BaF3 parental: 87*; KLF5 inhibitor: 26
